Compound activity: PubChem, National Center for Advancing Translational Sciences (NCATS)
Shown are actives, neighbours in structure and some others; about 9.5% of the full set was active somewhere.
RE007 growth inh: qHTS Assay for Inhibitors of the HIV-1 protein Vpr | S. pombe RE007 Vpr strain, BacTiter-Glo ATP luminescence, 24 h | Potency, µM (top dose mostly 92.2 µM), for inactives: at the highest dose activity change, negative = less growth, usual class: inhibitors | actives 0.21% (n = 360,000) | AID 651644, 2012; active means well fitted falling curve with a large enough effect; inconclusive means small, poorly fitted or top-dose-only effect; inactive means no such curve, though single readings can be large or run the other way; further: on the % scale 0 is the no-effect control and ±100 the full control effect; nearly all actives have a fitted effect of over 50% in size
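Fission yeast RE007 carrying one integrated HIV-1 vpr copy, seeded at OD 0.01 in PMG+AL medium with 23 nL pinned compound. Grown 24 h at 30 degrees; viability read by BacTiter-Glo luminescence after 5 min.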
Pf growth 96h: Primary qHTS for delayed death inhibitors of the malarial parasite plastid, 96 hour incubation; actives 6.9% (n = 320,000); Potency, µM (titrated, usually from 28.7 µM), without a hit: at the highest dose activity change, negative = inhibition, hits mostly inhibitors; P. falciparum luciferase reporter growth, 96 h; AID 504834, 2011; active means well fitted inhibition curve with a large enough effect; inconclusive means small, poorly fitted or top-dose-only effect, or another doubt; inactive means no such curve, though single readings can be large or run the other way; further: on the % scale 0 is the no-effect control and ±100 the full control effect
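Two-generation exposure (96 h) targets delayed-death phenotype. Reporter parasites carrying integrated firefly luciferase, in red cells at 2% hematocrit and 0.05% parasitemia final, kept at 37 C, 5% CO2; luminescence loss indicates inhibition.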
Pf growth 48h: Primary qHTS for delayed death inhibitors of the malarial parasite plastid, 48 hour incubation. P. falciparum luciferase growth in erythrocytes, 48 h. Potency, µM (top dose mostly 28.7 µM), for the others: top-dose activity change, negative = inhibition, usual class: inhibitors. actives 5.9% (n = 310,000); active means well fitted inhibition curve with a large enough effect; inconclusive means small, poorly fitted or top-dose-only effect, or another doubt; inactive means no such curve, though single readings can be large or run the other way; further: on the % scale 0 is the no-effect control and ±100 the full control effect
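Growth was read as firefly luciferase luminescence after a 48 h, 37 C, 5% CO2 exposure of compounds to reporter-bearing P. falciparum cultures (0.1% parasitemia, 2% hematocrit final) in Albumax-supplemented RPMI 1640.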
SARS PLpro yeast: qHTS of Yeast-based Assay for SARS-CoV PLP; S. cerevisiae expressing SARS-CoV PLpro, growth rescue; Potency, µM (titrated, usually from 32.9 µM), for inactives: top-dose activity, positive = growth rescue, hits mostly activators; actives 0.19% (n = 330,000); AID 485353, 2010; further: 0% is about no effect; nearly all actives have a fitted effect of over 55% in size
NS1 inh: qHTS Assay for Inhibitors of Influenza NS1 Protein Function; Potency, µM (series often up to 46.1 µM), for inactives: at the highest dose activity, positive = more growth; actives 0.4% (n = 270,000); further: actives are rising curves; nearly all actives have a fitted effect of over 50% in size
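Read-out: OD600 growth recovery of NS1-expressing budding yeast. Cells grown overnight at 30C in -URA glucose medium, washed, resuspended and diluted 1:100 in 2% galactose assay medium, pH 6.0. Same strain lacking NS1 served as positive control.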
Active calls of the source: *; [ ] = remark or other dose. Unless noted, the call rests on the fitted dose curve. Potency means the concentration at half of the fitted maximal effect.

Results for CCc1ccc(N2C(=O)c3cc(N4CCOCC4)c([N+](=O)[O-])cc3C2=O)cc1 ?
Pf growth 96h: 7.4µM*; Pf growth 48h: 4%; SARS PLpro yeast: -5%; NS1 inh: 11%

How did O[C@@H](C1=C/C(=C\c2ccncc2)c2ccccc21)c1ccncc1 do in these assays?
NS1 inh: -9%

How did N#CC1(NC(=O)CSc2nnc3n2CCCCC3)CCCCC1 do in these assays?
RE007 growth inh: -5%; SARS PLpro yeast: -1%

How did CC(=O)Nc1cccc(NC(=O)CSc2nc3c(=O)n(C)c(=O)n(C)c3n2C)c1 do in these assays?
RE007 growth inh: 8%; Pf growth 96h: -17%; Pf growth 48h: 2%; SARS PLpro yeast: 6%

What do the screens show for `COc1ccc(-c2csc(N(Cc3ccco3)C(=O)c3cccs3)n2)cc1`?
RE007 growth inh: 37%; Pf growth 96h: 6.6µM*; Pf growth 48h: inconclusive; SARS PLpro yeast: -1%; NS1 inh: -3%

Results for CCOC(=O)c1ccccc1NC(=O)Cc1c(C(=O)O)n(C)c2ccccc12 ?
RE007 growth inh: 8%; Pf growth 96h: 25%; Pf growth 48h: -3%; SARS PLpro yeast: 0%; NS1 inh: 14%

Results for CC(C)(C)[C@H]1CCC(=O)N([C@H](CN=[N+]=[N-])Cc2ccccc2)CC1 ?
RE007 growth inh: -17%; Pf growth 96h: inconclusive; Pf growth 48h: -18%; SARS PLpro yeast: 14%; NS1 inh: -84%

How did CC(C)[C@H](NC(=O)c1ccccc1)C(=O)OCC(=O)Nc1ncc(Cl)cc1Cl do in these assays?
RE007 growth inh: -9%; SARS PLpro yeast: 7%

Results for Cc1ccnc(N2C(=O)OC(C)(C)C2(C)O)c1 (stereo not drawn) ?
RE007 growth inh: -16%; Pf growth 96h: 8.3µM*; Pf growth 48h: 14%; SARS PLpro yeast: -2%; NS1 inh: 5%

Results for CCCOC(=O)CN1C(=O)c2ccc(C(=O)OCCC)cc2C1=O ?
RE007 growth inh: -14%; Pf growth 48h: 3%; SARS PLpro yeast: 2%; NS1 inh: -9%

Results for CCC(CC)NC(=O)C1CC(=O)N(CCc2ccc(F)cc2)C1 (stereo not drawn) ?
RE007 growth inh: -10%; Pf growth 96h: 28%; Pf growth 48h: 2%; SARS PLpro yeast: 1%; NS1 inh: 10%

How did Cc1cc(C(=O)Nc2c(C)nn(Cc3ccccc3Cl)c2C)no1 do in these assays?
RE007 growth inh: 2%; Pf growth 96h: 4%; Pf growth 48h: 2.6µM*; SARS PLpro yeast: -3%; NS1 inh: -9%

Results for COc1cc(CN2CC(=O)N(c3cc(Cl)ccc3C)C2=S)cc(OC)c1OC ?
RE007 growth inh: 2%; Pf growth 96h: -17%; Pf growth 48h: 2.6µM*; SARS PLpro yeast: -8%; NS1 inh: -5%

How did O=C(CSc1nccn(-c2ccc(Br)cc2)c1=O)NCc1ccccc1 do in these assays?
RE007 growth inh: 13%; Pf growth 96h: inconclusive; Pf growth 48h: 13µM*; SARS PLpro yeast: 2%

How did Cc1cccc(C(=O)NC(C(=O)Nc2nc(-c3ccccn3)cs2)C(C)C)c1 (stereo not drawn) do in these assays?
RE007 growth inh: -3%; Pf growth 96h: inconclusive; Pf growth 48h: 15µM*; SARS PLpro yeast: -1%

What do the screens show for `O=C(c1cccc2ccccc12)C1CCCN(C(=O)c2ccc(N3CCOCC3)cc2)C1` (stereo not drawn)?
RE007 growth inh: -8%; Pf growth 96h: -1%; Pf growth 48h: inconclusive; SARS PLpro yeast: -1%; NS1 inh: 0%

Results for Cc1cc2oc(=O)cc(CN3CCC(C)CC3)c2c(C)c1Cl ?
RE007 growth inh: -3%; Pf growth 96h: -7%; Pf growth 48h: -5%; SARS PLpro yeast: 0%; NS1 inh: -17%

Results for CC(C)(C)OC(=O)N1CCC(CNC(=O)c2ccc(F)cc2)CC1 ?
RE007 growth inh: -5%; Pf growth 96h: 13%; Pf growth 48h: 1.7µM*; SARS PLpro yeast: 2%; NS1 inh: -52%

How did CCN(CCNC(=O)C1CCN(S(C)(=O)=O)CC1)c1ccccc1 do in these assays?
RE007 growth inh: 3%; Pf growth 96h: 4.7µM*; Pf growth 48h: -2%; SARS PLpro yeast: 3%; NS1 inh: -13%

How did CCOC(=O)/C=C/[C@H]1CCc2cccc(Cl)c2O1 do in these assays?
RE007 growth inh: -10%; Pf growth 96h: 6%; Pf growth 48h: inconclusive; SARS PLpro yeast: 0%

What do the screens show for `O=C(NC(=S)Nc1nc(-c2cccc([N+](=O)[O-])c2)cs1)c1cc(Cl)ccc1Cl`?
RE007 growth inh: -12%; Pf growth 96h: 35%; Pf growth 48h: inconclusive; SARS PLpro yeast: 0%; NS1 inh: 5%

Results for COc1ccc(-c2ccc(SCC(=O)NCc3ccco3)nn2)cc1OC ?
RE007 growth inh: 2%; Pf growth 96h: 5.2µM*; Pf growth 48h: 14%; SARS PLpro yeast: 5%; NS1 inh: 8%

Results for CCOc1cc2c(cc1OCC)-n1cccc1C(c1c(O)cccc1OC)NC2 (stereo not drawn) ?
RE007 growth inh: 4%; Pf growth 96h: -28%; Pf growth 48h: 13µM*; SARS PLpro yeast: 3%; NS1 inh: -4%

Results for CCc1nc(-c2ccc(OC)c(OC)c2)cc2cc(OC)c(OC)cc12 ?
RE007 growth inh: 6%; Pf growth 96h: 9.3µM*; Pf growth 48h: -22%; SARS PLpro yeast: 27%; NS1 inh: -9%

What do the screens show for `Cc1ccc(/C=C/C(=O)Nc2ccc(O)c3c(=O)cc(-c4ccccc4Cl)oc23)cc1`?
RE007 growth inh: 2%; Pf growth 96h: 10µM*; Pf growth 48h: inconclusive; SARS PLpro yeast: 1%; NS1 inh: 2%

Results for O=[N+]([O-])c1ccc2c(c1)Cc1cc(F)ccc1-2 ?
RE007 growth inh: -18%

Results for O=C1NC(=O)C2(CCCCC2C2CCCCC2)N1 (stereo not drawn) ?
RE007 growth inh: -16%

Results for COc1ccc(N(C(C)=O)S(=O)(=O)c2cc(OC)ccc2OC)cc1 ?
RE007 growth inh: 0%; Pf growth 96h: 8.3µM*; Pf growth 48h: -22%; SARS PLpro yeast: 3%; NS1 inh: -7%

How did CN(C(=O)CC1C(=O)NCCN1Cc1cccc(C(F)(F)F)c1)C1CCOCC1 (stereo not drawn) do in these assays?
RE007 growth inh: -7%; Pf growth 96h: -28%; Pf growth 48h: -8%; SARS PLpro yeast: -2%; NS1 inh: 8%
